Screening data: PubChem, SRMLSC
NADH enzymes = inhibitors of enzymes used to reach an NAD/NADH endpoint; coupled PK/LDH NADH assays, four targets; IC50, µM (top dose mostly 10 µM), for the others: at the top dose inhibition; 0.02% of 65,000 active; AID 774;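 active means single-dose screening hits from any of four coupled enzyme assays that gave an IC50 when retested across doses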;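 further: the DPM-DC format reads NADH fluorescence rather than 340 nm absorbance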
DPM-DC inhibit = blocks S. pneumoniae diphosphomevalonate decarboxylase; purified DPM-DC, PK/LDH coupled NADH fluorescence; 0.49% of 65,000 active; calls only at 10 µM;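 active means the 320 compounds with the highest percent inhibition in the single-dose primary screen, excluding strongly autofluorescent ones, cut at about 32% in these data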;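 further: kinetic rate of NADH fluorescence loss reporting ADP formed by the decarboxylase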
Spn MK inh = blocks S. pneumoniae mevalonate kinase; 0.48% of 65,000 active; purified MK, PK/LDH-coupled NADH absorbance 340 nm; inhibition, % at 10 µM;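 active means ranked among the strongest by inhibition in the single 10 µM screen, a fixed top-ranked set picked for dose follow-up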
A340 absorber = absorbance at 340 nm; compound absorbance at 340 nm, fold over control; fold change at 10 µM; 65,000 tested, under 10 active; AID 708;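 active means at 10 µM dose, initial 340 nm absorbance at least 2 fold that of control wells; inactive means change under 2 fold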;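 further: initial absorbance extrapolated from kinetic A340 decline of NADH oxidation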
Fluor 339 460 = intrinsic fluorescence of library compounds, ex339/em460 – biochemical, MLSMR library, data from DPM-DC assay, artefact control, profiling panel; 5.5% of 65,000 active; compound autofluorescence, ex339/em460 nm, NADH buffer; stronger effect = higher value; 1 = no-compound wells, NADH background; fluorescence fold increase at 10 µM;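 active means at 10 µM, mean starting fluorescence two-fold or more over control wells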;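 further: signal is the first read of a kinetic run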
PMK inhibit = inhibitors of Streptococcus pneumoniae phosphomevalonate kinase; purified PMK, PK/LDH-coupled NADH absorbance 340 nm; inhibition, % at 10 µM; 0.49% of 65,000 active; AID 539;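 active means top-ranked compounds by inhibition in the single 10 µM screen, taking a fixed number of the strongest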;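 further: 0% = full reaction with DMSO carrier and 100% = background rate without enzyme reaction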
* hit, by the source's call; i = inactive; · = not tested or not shown. Shown are actives, neighbours in structure and some others; about 6.8% of the full set was active somewhere.

SMILES | NADH enzymes | DPM-DC inhibit | Spn MK inh | A340 absorber | Fluor 339 460 | PMK inhibit
CCC(=NCCOc1ccc(Cl)cc1)c1c(O)n(C)c(=O)n(C)c1=O | 3% | i | 7 | 1 | 1.1 | 1
CCCCn1c(N)c(C(=O)OCC2CCCO2)c2nc3ccccc3nc21 (stereo unspecified) | 7% | · | 0 | 1.1 | 3.9* | 13
O=C1C2CCCN2C(c2ccccc2)N1c1ccccn1 (stereo unspecified) | 2% | i | 0 | 1 | 1.1 | 6
CC(c1ccccc1F)n1cc(C(=O)Nc2ccc3nc[nH]c3c2)nn1 (stereo unspecified) | 5% | i | 15 | 1 | 1.1 | 0
CC(=O)N1CCC2(CC1)CC(=O)c1cc(OCC(=O)N3CCN(C)CC3)ccc1O2 | 5% | · | 0 | 1 | 5.1* | 9
CCCCn1c(=O)c(C(=O)Nc2nc3ccccc3[nH]2)c(O)c2ccccc21 | 10% | i | 14 | 1.1 | 1.7 | 9
c1ccc2c(CN3CCCCCCC3)c[nH]c2c1 | 20% | i | 48* | 1.1 | 1.1 | 12
CC(=O)N(C1=NCCCS1)c1ccc(F)cc1 | 4% | i | 0 | 1 | 1.1 | 12
COc1ccc(CCn2c(O)c(C=NCCCN(C)C)c(=O)[nH]c2=O)cc1OC | 1% | i | 4 | 1 | 1 | 7
CC(C)Cc1[nH]c(=O)c(C#N)c2c1CCC2 | 5% | · | 6 | 1.1 | 2.3* | 4
COc1ccc(OC)c([C@@H](O)[C@H](C)NC(C)(C)C)c1 | 2% | i | 4 | 0.98 | 1 | 0
CCCNC(=O)c1c(N)n(CC2CCCO2)c2nc3ccccc3nc12 (stereo unspecified) | 3% | · | 3 | 1 | 3.9* | 3
COC(=O)c1cc(COc2cc(C)cc3oc(=O)c4c(c23)CCC4)c(C)o1 | 4% | i | 7 | 1 | 1.7 | 0
CC(C)[C@H]1C(=O)N2CCC[C@H]2[C@]2(O)O[C@](NC(=O)[C@@H]3C=C4c5cccc6[nH]cc(c56)C[C@H]4N(C)C3)(C(C)C)C(=O)N12 | 7% | i | 9 | 0.98 | 2.4* | 0
Cc1nc2c(c(C)nn2-c2ccccc2)c(C)c1CCC(=O)N1CCC2(CC1)OCCO2 | 4% | i | 0 | 0.98 | 3.6* | 11
Cc1cc(OCC(=O)OC(C)C)c2c3c(c(=O)oc2c1)CCCC3 | 1% | i | 0 | 1 | 1.6 | 0
CCCCCn1c(N)c(C(=O)NCCN2CCOCC2)c2nc3ccccc3nc21 | 6% | · | 4 | 1.1 | 2.1* | 7
O=C(CSc1ccccc1)N1CCC2(CC1)OCCO2 | 8% | i | 9 | 1 | 1 | 10
c1ccc2c(CN3CCN(C4CCCCC4)CC3)c[nH]c2c1 | 3% | i | 9 | 1 | 1.2 | 0
COC(=O)C(C)Oc1cc(C)cc2oc(=O)c3c(c12)CCCC3 (stereo unspecified) | 7% | · | 6 | 1 | 3.7* | 8
CCCCC12CNCC(C)(CNC1)C2=O | 4% | i | 0 | 1 | 1.1 | 11
CC12CCCCC1=NC(c1ccc(Br)cc1)N2O (stereo unspecified) | 0% | i | 0 | 1 | 1.1 | 0
O=C(c1cc2c(s1)-c1ccccc1OC2)N1CCC2(CC1)OCCO2 | 3% | · | 0 | 1.1 | 5.1* | 6
Cc1oc(C(=O)Nc2ccc(O)cc2)cc1COc1ccccc1 | 11% | i | 9 | 1 | 1.1 | 8
Cc1nc2c(-c3ccccc3)c(C)nn2c(C)c1CCC(=O)N1CCC2(CC1)OCCO2 | 7% | i | 8 | 1.1 | 1.2 | 13
SMILES | NADH enzymes | DPM-DC inhibit | Spn MK inh | A340 absorber | Fluor 339 460 | PMK inhibit
Cc1cccn2c(=O)c3c(nc12)N1CCC(Cc2ccccc2)CC1C1(C3)C(=O)N(C)C(=O)N(C)C1=O (stereo unspecified) | 2% | i | 0 | 1.1 | 1.6 | 6
CCCn1nc2ccccc2c1P(=O)(N1CCOCC1)N1CCOCC1 | 5% | i | 2 | 0.98 | 1.1 | 14
CC(C)CCn1c(N)c(C(=O)OCC2CCCO2)c2nc3ccccc3nc21 (stereo unspecified) | 2% | · | 2 | 1.1 | 4* | 1
CCCCCCn1c(N)c(C(=O)NCCN2CCOCC2)c2nc3ccccc3nc21 | 8% | · | 12 | 0.99 | 3.9* | 4
Cc1ccc(C)c(CN2CCC(n3nnc4cc(F)ccc43)CC2)c1 | 4% | i | 12 | 1 | 1.1 | 0
CCC(=NCc1ccc2c(c1)OCO2)c1c(O)n(C)c(=O)n(C)c1=O | 6% | i | 5 | 1 | 1.1 | 13
Cc1cc(OCc2nn[nH]n2)c2c3c(c(=O)oc2c1)CCC3 | 9% | · | 5 | 1.1 | 3.9* | 13
CC(C)OCCCNC(=O)c1c(N)n(CC2CCCO2)c2nc3ccccc3nc12 (stereo unspecified) | 1% | · | 0 | 1 | 3* | 0
Cc1nc2cc(-c3cccc(F)c3)nn2c(C)c1CCC(=O)N1CCC2(CC1)OCCO2 | 5% | i | 6 | 1 | 2.3* | 7
CCOC(=O)C(C)Oc1cc(C)cc2oc(=O)c3c(c12)CCCC3 (stereo unspecified) | 4% | · | 7 | 1 | 2.1* | 0
COC(=O)C(C)Oc1cc(C)cc2oc(=O)c3c(c12)CCC3 (stereo unspecified) | 7% | · | 6 | 0.99 | 3.8* | 7
CCCCc1ccc2[nH]cc(CCN)c2c1 | 2% | i | 5 | 0.98 | 1.1 | 0
Cc1cc(OCC(=O)NC2CCS(=O)(=O)C2)c2c3c(c(=O)oc2c1)CCC3 (stereo unspecified) | 2% | · | 3 | 1.1 | 2.2* | 0
Cc1[nH]c2c(Cl)cccc2c1CCN | 2% | i | 5 | 0.97 | 1 | 13
